Bioassay records from PubChem BioAssay.
Hits are enriched below; roughly 1.9% of the tested compounds scored in any of these assays.
VLA-4 antagonist – inhibition of LDV-FITC ligand binding to human VLA-4 integrin | P13612 | inhibition, % at 10 µM (by protocol) | actives 0.2% (n = 24,000) | Jurkat cells, LDV-FITC binding with Mn2+, flow cytometry; 100% = Mn2+-driven binding gain fully reversed;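 active = inhibition above 50%; inconclusive = compound itself fluorescent, judged against control cell fluorescence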
Target sequence (P13612 whole entry, looked up): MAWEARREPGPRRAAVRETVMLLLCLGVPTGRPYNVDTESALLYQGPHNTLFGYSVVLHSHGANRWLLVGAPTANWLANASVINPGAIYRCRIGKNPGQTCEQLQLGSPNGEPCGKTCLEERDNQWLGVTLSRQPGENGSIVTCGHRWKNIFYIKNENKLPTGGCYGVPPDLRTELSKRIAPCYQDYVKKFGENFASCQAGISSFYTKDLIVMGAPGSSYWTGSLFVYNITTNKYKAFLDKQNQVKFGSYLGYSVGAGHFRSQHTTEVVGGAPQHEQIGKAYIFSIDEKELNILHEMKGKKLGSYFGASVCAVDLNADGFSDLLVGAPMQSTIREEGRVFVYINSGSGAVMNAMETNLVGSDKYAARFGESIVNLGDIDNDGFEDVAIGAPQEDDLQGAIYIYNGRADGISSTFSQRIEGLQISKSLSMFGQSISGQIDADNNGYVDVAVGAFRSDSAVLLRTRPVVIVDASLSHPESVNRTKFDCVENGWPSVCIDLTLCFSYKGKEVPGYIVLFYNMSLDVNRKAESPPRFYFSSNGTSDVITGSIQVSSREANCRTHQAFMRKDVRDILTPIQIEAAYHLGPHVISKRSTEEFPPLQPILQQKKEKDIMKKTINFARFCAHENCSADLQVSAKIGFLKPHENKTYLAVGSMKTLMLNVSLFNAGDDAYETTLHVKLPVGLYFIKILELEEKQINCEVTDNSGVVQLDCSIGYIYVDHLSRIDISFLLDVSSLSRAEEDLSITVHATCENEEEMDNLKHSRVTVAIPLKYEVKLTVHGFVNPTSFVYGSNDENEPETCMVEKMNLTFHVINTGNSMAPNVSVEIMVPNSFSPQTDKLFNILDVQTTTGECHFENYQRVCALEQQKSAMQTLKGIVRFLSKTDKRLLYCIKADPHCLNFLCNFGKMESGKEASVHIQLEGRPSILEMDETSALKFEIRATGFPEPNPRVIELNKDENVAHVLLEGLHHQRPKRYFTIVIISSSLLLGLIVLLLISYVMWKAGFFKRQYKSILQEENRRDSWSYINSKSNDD
VLA-4 agonist – allosterically activates the human VLA-4 integrin. Jurkat cells, LDV-FITC binding, flow cytometry. activation, % at 10 µM (by protocol). 24,000 tested, under 10 active. AID 528;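 active = fluorescent ligand binding to cells raised by more than 40% of the manganese-induced maximum; inconclusive = compound's own fluorescence above 85% of the ligand control signal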
Prostate diff – activators of LNCaP prostate cell differentiation. flow cytometry side scatter, 4 d. side scatter shift, % at 10 µM. AID 795. actives 0.56% (n = 24,000);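 active = side scatter shift above 30%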;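 note: androgen-responsive LNCaP prostate cancer cells in charcoal-stripped serum medium; higher shift means more granular cells and more differentiation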
Autofluor Jurkat – autofluorescence counter-screen for VLA-4 integrin assays | Jurkat cells, compound autofluorescence, flow cytometry; hits give high values; 1 = vehicle-only cell background | actives 0.61% (n = 24,000) | fluorescence ratio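 (tested at 10 µM compound in the well)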;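 active = fluorescence ratio above 2.44, which is 1 plus 3 SD of all ratios; inconclusive = signal too bright to measure linearly, ratio around 10 or more; inactive = fluorescence ratio below 2.44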;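 note: green fluorescence of cells measured with 488 nm excitation and 530 nm emission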
FPRL1 ligand – binds the human formylpeptide receptor-like-1 FPRL1; P25090; FPRL1-expressing cells, fluorescent ligand binding inhibition, flow cytometry; inhibition, % (concentration not given with the values); actives 0.3% (n = 24,000)
FPR binder – human FPR ligand, with FPRL1 counter-screen | FPR-expressing cells, fluorescent ligand binding, flow cytometry | inhibition, % (test concentration not listed) | AID 440 | actives 0.74% (n = 24,000) | P21462
Each line names hits and unclear results; the compound was inactive in the other large screens. Cut-off read from the data, not from the text of the source, unless noted: active = inhibition above about 30%; inconclusive = no clear call, values can overlap the other calls; inactive = below that.

COc1ccc(Cc2n[nH]c(=O)c3ccccc23)cc1OC	none (no result: Prostate diff)
Cn1c(=O)oc2cc(S(=O)(=O)NC(Cc3ccccc3)C(=O)N3CCCCC3)ccc21 (stereo unspecified)	none
Cc1cccc(N2CCN(C(=O)Cc3c(C(=O)O)[nH]c4ccc(Cl)cc34)CC2)c1C	none
CCCc1[nH]nc2c1C(CCc1ccccc1)C(C#N)=C(N)O2 (stereo unspecified)	VLA-4 antagonist 61
CC(=O)Nc1cccc(C(=O)Oc2cccc(C)c2)c1O	VLA-4 antagonist 61
Cc1ccc(Cn2ccc(NC(=O)c3cc(-c4ccc(Br)cc4)on3)n2)cc1	Prostate diff 35
CCc1c(C)nc2c(C#N)c(C)[nH]n2c1=O	FPR binder 50 (no result: VLA-4 antagonist, VLA-4 agonist, Prostate diff, Autofluor Jurkat)
COc1ccc(NC(=O)C2CCCN(S(=O)(=O)c3cccc4cccnc34)C2)c(OC)c1 (stereo unspecified)	none
Cc1n[nH]c(C)c1S(=O)(=O)N1CCN(C(=O)c2ccco2)CC1	none
CCOc1ccccc1NC(=O)CSc1nccn1-c1ccccc1	FPRL1 ligand 37, FPR binder 44
COc1ccc(CCNC(=O)CC2Nc3ccccc3NC2=O)cc1OC (stereo unspecified)	VLA-4 antagonist inconclusive, VLA-4 agonist inconclusive
COc1ccc(-c2cn3cccnc3n2)cc1NC(=O)C1CC1	FPRL1 ligand 76
Cc1cccn2c(=O)c3cc(C(=O)N(C)C)n(C)c3nc12	VLA-4 antagonist inconclusive, VLA-4 agonist inconclusive, Autofluor Jurkat 3.1
CCC(CC)C(=O)Nc1c2cnn(-c3ccccc3)c2nc(=O)n1-c1ccccc1	VLA-4 antagonist 53, FPR binder 83
CCOC(=O)c1cc(-c2ccc(F)cc2)n(CC(=O)Nc2nccs2)c1C	none
CC(=O)Nc1cc(C(=O)N2CCOCC2)ccc1S(=O)(=O)c1ccc(C)cc1	VLA-4 antagonist inconclusive, Prostate diff 37
COC(=O)c1ccccc1NC(=O)c1cnc2sccn2c1=O	VLA-4 antagonist inconclusive, VLA-4 agonist inconclusive
COc1cccc(C2C(C(=O)c3cccs3)=C(O)C(=O)N2c2cc(C)on2)c1 (stereo unspecified)	none (no result: VLA-4 antagonist, VLA-4 agonist, Prostate diff, Autofluor Jurkat)
COC(=O)Nc1sccc1C(=O)Nc1sccc1C(=O)OC	VLA-4 antagonist inconclusive, VLA-4 agonist inconclusive, Prostate diff 32
COc1ccc2c(C(=O)CN(C)C3CCCCC3)c[nH]c2c1	VLA-4 antagonist inconclusive, VLA-4 agonist inconclusive, Autofluor Jurkat 6.7
Nc1nc(Cn2nnc(-c3ccccc3F)n2)nc(N2CCOCC2)n1	none
Cc1nc2c(C#N)c(C)[nH]n2c(=O)c1Cc1ccccc1	FPR binder 32 (no result: VLA-4 antagonist, VLA-4 agonist, Prostate diff, Autofluor Jurkat)
CC1(C(=O)NC2CCCC2)CCC(=O)N1Cc1ccccc1 (stereo unspecified)	none
CCc1cccc(NC(=O)CN(c2ccc(OC)cc2)S(=O)(=O)c2c(C)n[nH]c2C)c1	VLA-4 antagonist 62
CCN(CC)CCCNC(=O)c1cc2c(-c3ccc(Cl)cc3)nn(C)c2s1	VLA-4 antagonist inconclusive, VLA-4 agonist inconclusive, Prostate diff 52
Cc1nnc(NCc2n[nH]c(=O)c3ccccc23)c2ccccc12	Prostate diff 33
COc1ccc2ccccc2c1C1CC(=O)N2CN(C3CCCCC3)CSC2=C1C#N (stereo unspecified)	VLA-4 antagonist inconclusive, VLA-4 agonist inconclusive, FPR binder 64
CC(NC(=O)CC1Nc2ccccc2NC1=O)c1ccccc1 (stereo unspecified)	none
CCOC(=O)Nc1cc(OCC)c(NC(=O)C2CC2)cc1OCC	none
CCC(C)NC(=O)c1cn(C)c(=O)c2cc(OC)c(OC)cc12 (stereo unspecified)	Prostate diff 37
O=C(O)c1ccc2c3c(ncnc13)-c1ccccc1C2=O	none
Cn1c(SCCN2CCCCC2)nnc1-c1ccccc1Br	none
Cc1c(C)c2cc(Cl)c(O)c(CN3CCCCC3)c2oc1=O	FPRL1 ligand 50, FPR binder 38
CC(C)(CSc1nncn1N)NS(=O)(=O)c1ccc(Cl)cc1	none
Cc1ccc(NC(=O)N2CCCN(Cc3ccc(F)cc3)C2)cc1C	Prostate diff 39
O=C(c1ccco1)N1CCN(c2nc3ccccc3n3nnnc23)CC1	VLA-4 antagonist inconclusive, VLA-4 agonist inconclusive, Autofluor Jurkat 9.4
Cc1ccc2c(c1)c1c(n2CC(O)CNC(CO)(CO)CO)CCCC1 (stereo unspecified)	Prostate diff 30
CCCCOC(=O)C1=C(C)Nc2ncnn2C1c1cc(OC)c(OC)cc1OC (stereo unspecified)	none
N#CC1=C(SCC(=O)c2cc3ccccc3oc2=O)NC(=O)C(C#N)C12CCCC2 (stereo unspecified)	VLA-4 antagonist 68
CCOC(=O)CCn1nc(-c2ccc(Cl)cc2)cc1N	FPRL1 ligand 51, FPR binder 54
Cc1ccccc1-n1c(Cn2c(=O)sc3ccccc32)nnc1SCC(N)=O	none
CN1CCN(CCCNC(=O)c2cc3c(-c4ccc(Cl)cc4)nn(C)c3s2)CC1	VLA-4 antagonist inconclusive, VLA-4 agonist inconclusive, Prostate diff 57
O=S(=O)(Nc1cccc2ncccc12)c1cccs1	VLA-4 agonist inconclusive, Prostate diff 34, FPRL1 ligand 39
CCOC(=O)CSc1cc(=O)n(C)c2cc(Cl)ccc12	none
